Screens as filed in PubChem.
MCF10A rerep = induces DNA re-replication in MCF 10a normal breast cells | MCF 10A DNA re-replication, Hoechst nuclear intensity, 48 h | Potency, µM (top dose mostly 46.1 µM), actives largely listed as activators | actives 2.9% (n = 350,000) | AID 624296; also: nearly all actives have a fitted effect of over 50% in size
Vif-APOBEC3G blk = blocks the Vif interaction with human APOBEC3G; Potency, µM (titrated, usually from 46.1 µM), actives largely listed as inhibitors; Q9HC16; actives 0.076% (n = 410,000); AID 602310; HeLa A3G-eYFP + Vif (tagged APOBEC3G with the HIV-1 protein that degrades it), YFP fluorescence, overnight; also: nearly all actives have a fitted effect of over 60% in size
Target sequence (Q9HC16 whole entry, looked up): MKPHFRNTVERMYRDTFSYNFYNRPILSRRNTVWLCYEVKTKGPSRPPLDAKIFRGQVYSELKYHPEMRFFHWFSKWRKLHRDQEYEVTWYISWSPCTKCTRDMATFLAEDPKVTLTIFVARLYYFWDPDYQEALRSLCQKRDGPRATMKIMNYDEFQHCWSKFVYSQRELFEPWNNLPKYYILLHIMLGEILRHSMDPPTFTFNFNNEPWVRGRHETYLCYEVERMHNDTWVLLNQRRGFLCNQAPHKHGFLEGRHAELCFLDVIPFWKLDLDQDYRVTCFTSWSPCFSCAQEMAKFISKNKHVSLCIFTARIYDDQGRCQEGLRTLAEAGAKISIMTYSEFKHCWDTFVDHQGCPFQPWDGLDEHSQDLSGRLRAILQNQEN
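HeLa cells stably expressing Vif and C-terminally eYFP-tagged A3G, seeded overnight at 37 deg C, then exposed to compound by pintool overnight at 37 deg C. Rise in yellow fluorescence (Ex 488/Em 500-530, Acumen) marks blocked Vif-driven A3G degradation.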
Giardia killer = kills Giardia lamblia; Giardia lamblia trophozoite viability; actives 0.15% (n = 340,000); AID 540267; activity change, % at 7.66 µM, hits read low; in the data active = activity change below about -80%; inconclusive = between about -30% and that limit;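 also: parasites exposed to compound for two days anaerobically before the ATP read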
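Giardia trophozoites, 100 cells per well, were exposed to compounds for 48 hrs at 37 deg C under anaerobic conditions; viability was then read as ATP content by bioluminescence after 15-30 min at room temperature.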
Vif-APOBEC3F blk = inhibitors of Vif-A3F interaction; HeLa A3F-eYFP + Vif (tagged APOBEC3F with the HIV-1 protein that degrades it), YFP fluorescence increase; Potency, µM (series often up to 46.1 µM); actives 0.2% (n = 390,000); AID 602313; also: nearly all actives have a fitted effect of over 65% in size
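HeLa cells stably expressing A3F-eYFP plus Vif, plated and incubated overnight at 37 deg C, then exposed to compounds overnight at 37 deg C. Blocked degradation read as raised yellow fluorescence (Ex 488/Em 500-530).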
SW480 rerep = DNA re-replication induction in SW480 cells; SW480 DNA re-replication, Hoechst DNA content imaging, 48 h; Potency, µM (titrated, usually from 46.1 µM), most hits filed as activators; actives 1.8% (n = 340,000); AID 624297; also: nearly all actives have a fitted effect of over 55% in size
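Compounds, transferred as 23 nL by pin tool, were incubated with cells for 48 hr; DNA content per nucleus was then quantified by Hoechst staining and fluorescence plate imaging.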
IL1B secr inh = blocks inflammasome-driven IL-1 beta release; THP-1 LPS/ATP IL-1B secretion, AlphaLISA, 16 h; active compounds read low; activity change, % at 57.5 µM; actives 4.7% (n = 360,000); in the data active = activity change below about -50%; inconclusive = mostly about -30% to -49%
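THP-1 cells pretreated 1 hr with compounds (up to 57.5 uM final), then stimulated with LPS (250 ng/mL final) plus ATP (1.25 mM final); secreted IL-1B measured by AlphaLISA after 16 hr, decreased signal indicating inhibition.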
Each line names hits and unclear results; the compound was inactive in the other large screens; ! = not confirmed by another sample. Most compounds without a hit are left out; they make up all but 6.9% or so of the library. Unless noted, calls follow the shape of the dose curve; as a rule, active = well fitted curve in the direction sought with a large enough effect; inconclusive = small, poorly fitted or top-dose-only effect, or another doubt; inactive = no such curve, though single readings can be large; an effect the other way counts as inactive or inconclusive.

Cc1cc(C)c2oc(-c3ccc(C)c(NC(=S)NC(=O)c4cccs4)c3)nc2c1	MCF10A rerep 9.2µM
CSc1ncc2c(n1)-c1ccccc1N(Cc1ccc(Cl)cc1)S2(=O)=O	none (no result: MCF10A rerep, Giardia killer, SW480 rerep, IL1B secr inh)
COc1ccc(OCC(=O)Nc2cc(NC(=O)c3ccco3)ccc2OC)cc1	IL1B secr inh -54.8
Cc1cccc(Nc2nc(N3CCCC3)nc(N3CCCC3)n2)c1	MCF10A rerep 20.6µM, SW480 rerep inconclusive
O=C(CN1C(=O)S/C(=C\c2ccccc2F)C1=O)NC1C=CS(=O)(=O)C1 (centres undefined)	Giardia killer inconclusive, SW480 rerep inconclusive, IL1B secr inh -70.0
Cc1cc(F)ccc1-n1nnc(C(N)=O)c1C	none (no result: MCF10A rerep, Giardia killer, SW480 rerep, IL1B secr inh)
NC(=S)NN=C1c2ccccc2-c2c(F)c(F)c(F)c(F)c21	MCF10A rerep 6.5µM, SW480 rerep 15µM, IL1B secr inh -111
Cc1ccccc1CN(C)CCc1ccccn1	MCF10A rerep 0.65µM
Fc1ccc(NCc2ccccc2-c2nnc(-c3ccccc3Cl)o2)cc1Cl	none (no result: MCF10A rerep, Giardia killer, SW480 rerep, IL1B secr inh)
O=c1c2ccccc2sc2ccc(C#CC3(O)CCCCC3)cc12	MCF10A rerep inconclusive, Giardia killer inconclusive, IL1B secr inh inconclusive
O=C(Cn1c(=O)n(-c2ccccc2Cl)c(=O)c2sc3ccccc3c21)N1CCCC1	none (no result: MCF10A rerep, Giardia killer, SW480 rerep, IL1B secr inh)
COc1ccccc1CNC(=O)C(Cc1ccccc1)NS(=O)(=O)c1ccc2c(c1)CCN2C(C)=O (centres undefined)	none (no result: MCF10A rerep, Giardia killer, SW480 rerep, IL1B secr inh)
CCOC(=S)SCc1cn2ccc(C)cc2n1	MCF10A rerep 16µM, Vif-APOBEC3F blk inconclusive, IL1B secr inh -57
N/C(=N\OC(=O)C1CCCCC1)c1ccc(Br)cc1	MCF10A rerep inconclusive
COc1ccc(CCNCC(O)COc2cccc(Br)c2)cc1 (centres undefined)	MCF10A rerep inconclusive, SW480 rerep inconclusive, IL1B secr inh -59
Cc1ccc(-c2nn(-c3ccccc3)cc2CO)cc1	none
O=C(Nc1ccncc1)c1c(F)c(F)c(F)c(F)c1F	MCF10A rerep inconclusive, Giardia killer inconclusive, IL1B secr inh -95.7
O=C(C1CCN(S(=O)(=O)c2cccc3nsnc23)CC1)N1CCc2ccccc2C1	MCF10A rerep inconclusive, IL1B secr inh -63
CC[C@]12c3[nH]c4ccc(OC)cc4c3CCN1C(=O)C(CC(=O)NCC13CC4CC(CC(C4)C1)C3)C[C@@H]2C(=O)N1CCN(C(=O)c2ccco2)CC1 (some centres undefined)	MCF10A rerep inconclusive, SW480 rerep inconclusive, IL1B secr inh -55
COc1ccc(C(=O)c2cn(Cc3ccc(F)cc3)c3ccc(C)cc3c2=O)cc1	none (no result: MCF10A rerep, Giardia killer, SW480 rerep, IL1B secr inh)
O=C(COc1ccc(Cl)cc1)N1CCN(Cc2ccc3c(c2)OCO3)CC1	IL1B secr inh -51!
CC[C@]12c3[nH]c4ccc(Cl)cc4c3CCN1C(=O)[C@@H](CC(=O)NCC13CC4CC(CC(C4)C1)C3)C[C@@H]2C(=O)N1CCN(C(=O)c2ccco2)CC1	MCF10A rerep 21µM, SW480 rerep inconclusive
CCOc1ccc(C2CC(=O)NC3=C2C(=O)CCC3)cc1 (centres undefined)	none
COc1ccccc1-c1nc(C#N)c(N2CCCCCC2)o1	MCF10A rerep inconclusive
Cc1ccc(C(=O)N2CCN(Cc3ccc4c(c3)OCO4)CC2)cc1[N+](=O)[O-]	MCF10A rerep inconclusive, SW480 rerep inconclusive, IL1B secr inh -57
CCC(CC)c1nn2c(=O)cc(COc3ccc(NC(=O)c4ccc(Cl)cc4)cc3)nc2s1	none (no result: MCF10A rerep, Giardia killer, SW480 rerep, IL1B secr inh)
N#C/C(=C/c1ccc(Sc2nc3ccccc3[nH]2)o1)c1cccc(Br)c1	MCF10A rerep inconclusive, IL1B secr inh inconclusive
CC1CCCN(CCCNC(=O)c2cc(Sc3ccc(F)cc3)nc3ccccc23)C1 (centres undefined)	none (no result: MCF10A rerep, Giardia killer, SW480 rerep, IL1B secr inh)
Cc1cc(Nc2cccc(C(F)(F)F)c2)nc2ccc(NC(=O)Cc3ccc(Cl)cc3)cc12	none (no result: MCF10A rerep, Giardia killer, SW480 rerep, IL1B secr inh)
S=c1[nH]nc(-c2cc(-c3ccccc3)n[nH]2)n1/N=C/c1c(Cl)cccc1Cl	MCF10A rerep inconclusive, SW480 rerep inconclusive
CCC(=O)NC(c1cc(Cl)c2ccccc2c1O)C1CC1 (centres undefined)	none (no result: IL1B secr inh)
COc1ccc(C(=O)Nc2ccc(NC(=O)c3ccco3)cc2)cc1	SW480 rerep 9.2µM
CSc1nc2ccc(NC(=O)c3nn(C(C)C)c(=O)c4ccccc34)cc2s1	IL1B secr inh -52
CCCC/C=C/[C@H](c1ccccc1)[C@H](CO)Cc1cnc2ccccc2c1	none (no result: MCF10A rerep, Vif-APOBEC3F blk, SW480 rerep, IL1B secr inh)
CC(=O)Nc1nc(COc2ccccc2)cs1	none
O=C(Nc1ccccc1)C1C2CCC3C(CCC21)C3(Cl)Cl (centres undefined)	none
COCC1CCN(C(=O)c2cc(COc3cccc4cnccc34)on2)CC1	IL1B secr inh -53
O=C(C(=O)N1CCCCCC1)c1c[nH]c2ccccc12	none
CC1(C)CC(=O)C(N=Nc2ccc(-c3ccccc3)cc2)=C(O)C1	MCF10A rerep 0.731µM
COc1ccc2[nH]cc(CCNC(=O)c3ccc4ccccc4n3)c2c1	MCF10A rerep 14.6µM
CC(=O)Nc1ccc(NC(=O)c2ccc(-n3c(C)ccc3C)cc2)cc1	MCF10A rerep inconclusive, SW480 rerep inconclusive, IL1B secr inh -67.5
Cc1ccc(NC(=O)c2cc(S(=O)(=O)Nc3ccc(C)cc3)cs2)cc1	SW480 rerep inconclusive, IL1B secr inh -77.9
COc1ccc(Cn2c(=O)c3oc4ccccc4c3n(Cc3ccc(F)cc3)c2=O)cc1	none (no result: MCF10A rerep, Giardia killer, SW480 rerep, IL1B secr inh)
CCCCSCCCNC(=O)CN1C(=O)c2cccnc2Oc2ccc(Cl)cc21	none (no result: MCF10A rerep, Giardia killer, SW480 rerep, IL1B secr inh)
CCCOc1ccc(C(=O)Nc2cc3nn(-c4ccc(CC)cc4)nc3cc2C)cc1	none (no result: MCF10A rerep, Giardia killer, SW480 rerep, IL1B secr inh)
Oc1ccc(Nc2nc(-c3ccccc3)nc3ccccc23)cc1	IL1B secr inh -94
O=C(Nc1ccc(Cl)c(Cl)c1)Nc1ccon1	MCF10A rerep 12µM, SW480 rerep 10µM
Cc1ccc(-c2nn3c(=O)cc(CN4CCN(C(=O)c5ccc(C(C)(C)C)cc5)CC4)nc3s2)cc1	none (no result: MCF10A rerep, Giardia killer, SW480 rerep, IL1B secr inh)
CC[C@]12c3[nH]c4cc(-c5ccco5)ccc4c3CCN1C(=O)[C@@H](CC(=O)NCCC1=CCCCC1)C[C@@H]2C(=O)N1CCN(C(=O)C2CC2)CC1	IL1B secr inh -50
COc1cccc(C(=O)N=c2sc3cc(S(C)(=O)=O)ccc3n2C)c1	SW480 rerep 6.51µM
Cc1cc(C)c(NC(=O)C2CCN(c3nn4c(=O)cc(C)nc4s3)CC2)c(C)c1	none (no result: MCF10A rerep, Giardia killer, SW480 rerep, IL1B secr inh)
